Measured values from PubChem BioAssay (EPA / NIEHS).
Records with an inconclusive call do not appear. Active and inactive are the calls of the source. Rule for the calls, unless noted: active = hit-call score of the fitted dose curve at least 0.9, where 1 is the maximum; inactive = score below 0.9.

Columns and labels:
[1] = IUF_NPC1b_proliferation_BrdU_72hr: Leibniz Research Institute for Environmental Medicine (IUF) 72-hour Neural Progenitor Cell Bromodeoxyuridine (BrdU) Proliferation Assay (NPC1b) (AID 2284207)
How it was run: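 hNPC spheres (primary, GW 16-19 fetal cortex), single sphere/well, EGF+FGF medium; 72 h compound, no renewal; BrdU pulse last 16 h; luminescent ELISA; activity vs DMSO baseline; growth-factor withdrawal as positive control.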

[2] = IUF_NPC1a_proliferation_area_72hr: Leibniz Research Institute for Environmental Medicine (IUF) 72-hour Neural Progenitor Cell Proliferation Area Assay (NPC1a) (AID 2284208)
How it was run: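 Spheres of 0.3 mm are plated singly in growth-factor medium and exposed from day 0. After three days at 37C and 5% CO2, sphere area is measured by phase contrast imaging, with activity referenced to DMSO.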

[3] = CCTE_Mundy_HCI_Cortical_Synap_Neur_Matur_NeuriteSpotCountPerNeuriteLength: CCTE's Synaptogenesis and Neurite Maturation Assay in rat cortical cells for Neurite Spot Count per Neurite Length, Mundy Lab (AID 2284210)
How it was run: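 Rat primary cortical cultures, glia arrested with AraC at DIV 5, were dosed with media change at DIV 7 and fixed at DIV 12. Synaptophysin puncta per MAP2-labelled neurite length were quantified by high-content imaging versus DMSO.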

[4] = CCTE_Mundy_HCI_Cortical_NOG_NeuriteCount: CCTE's Neurite Outgrowth Assay in rat cortical cells for Neurite Count, Mundy Lab (AID 2284212);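 note: cells fixed about two days after chemical exposure began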
How it was run: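 Neurite number per cell from high-content imaging of betaIII-tubulin immunostaining, with Hoechst nuclear counterstain.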

[5] = CCTE_Mundy_HCI_Cortical_NOG_NeuriteLength: CCTE's Neurite Outgrowth Assay in rat cortical cells for Neurite Length, Mundy Lab (AID 2284213);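 note: neurites imaged about 48 to 50 h after chemical exposure began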
How it was run: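 Neurite length was read by high-content imaging of βIII-tubulin-labelled neurites in rat primary cortical cultures. Activity was fitted relative to DMSO.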

[6] = CCTE_Mundy_HCI_Cortical_Synap_Neur_Matur_NeuriteSpotCountPerNeuron: CCTE's Synaptogenesis and Neurite Maturation Assay in rat cortical cells for Neurite Spot Count per Neuron Count, Mundy Lab (AID 2284215)
How it was run: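 Rat cortical primary cultures; AraC DIV 5 to arrest glia; dosing + media change DIV 7; fixed DIV 12. Anti-MAP2/anti-synaptophysin, Hoechst nuclei; HCI puncta count per neuron, positive fitting direction vs DMSO.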

[7] = CCTE_Mundy_HCI_Cortical_Synap_Neur_Matur_SynapseCount: CCTE's Synaptogenesis and Neurite Maturation Assay in rat cortical cells for Synapse Count, Mundy Lab (AID 2284218)
How it was run: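 Rat primary cortical cells in 96-well plates received AraC at DIV 5 and were dosed with chemicals at DIV 7 with media change, through DIV 12 (288.33 h). Synapses per neuron counted by high-content imaging of MAP2/synaptophysin/Hoechst staining, versus DMSO baseline.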

[8] = CCTE_Mundy_HCI_hN2_NOG_NeuriteCount: CCTE's Neurite Outgrowth Assay in human hN2 cells for Neurite Count, Mundy Lab (AID 2284219; active = hit-call score of the fitted dose curve at least 0.9, where 1 is the maximum)
How it was run: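 In this morphology assay, hNP1-derived neurons received test chemical 2 h post-plating and were fixed two days later in warm paraformaldehyde/sucrose containing Hoechst 33342. Neurites, labelled by rabbit anti-βIII-tubulin (1:800) and Alexa Fluor-488 (1:500), were counted automatically.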

[9] = CCTE_Mundy_HCI_hN2_NOG_NeuriteLength: CCTE's Neurite Outgrowth Assay in human hN2 cells for Neurite Length, Mundy Lab (AID 2284220; active = hit-call score of the fitted dose curve at least 0.9, where 1 is the maximum)
How it was run: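 Using βIII-tubulin immunofluorescence and Hoechst nuclear counterstain, this component quantifies neurite length in hNP1-derived neurons.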

[10] = CCTE_Mundy_HCI_hN2_NOG_NeuronCount: CCTE's Neurite Outgrowth Assay in human hN2 cells for Neuron Count, Mundy Lab (AID 2284221; active = hit-call score of the fitted dose curve at least 0.9, where 1 is the maximum)
How it was run: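 Read-out is the number of betaIII-tubulin-positive neurons imaged by automated high-content analysis, with DMSO as negative control.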

[11] = CCTE_Mundy_HCI_Cortical_Synap_Neur_Matur_NeuriteCount: CCTE's Synaptogenesis and Neurite Maturation Assay in rat cortical cells for Neurite Count, Mundy Lab (AID 2284222)
How it was run: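 Primary rat cortical cells were plated, treated with AraC at DIV 5, then exposed to chemicals from DIV 7 through DIV 12. After fixation and immunostaining for MAP2 and synaptophysin, imaging quantified neurites, with DMSO as the negative control.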

[12] = CCTE_Mundy_HCI_Cortical_Synap_Neur_Matur_CellBodySpotCount: CCTE's Synaptogenesis and Neurite Maturation Assay in rat cortical cells for Cell Body Spot Count, Mundy Lab (AID 2284223)
How it was run: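 Rat cortical neurons; AraC @ DIV 5; dose + media change DIV 7; fix DIV 12; anti-MAP2/anti-synaptophysin IF, Hoechst; HCI count of soma synaptophysin puncta/neuron; DMSO = negative control.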

[13] = UKN4_HCS_LUHMES_cell_viability: Viability Assessment in the University of Konstanz (UKN) Leist Lab Neurite Outgrowth Assay in human LUHMES cells (UKN4) (AID 2284232)
How it was run: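 LUHMES cells differentiated 2 days, replated without cAMP/GDNF, then exposed to compounds for 24 h from attachment. Viability read by high-content fluorescence imaging after 30 min live-staining with H-33342 and calcein-AM; bidirectional fit relative to DMSO baseline.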

[14] = UKN2_HCS_IMR90_cell_viability: Viability Assessment in the University of Konstanz (UKN) Leist Lab Neural Crest Cell Migration Assay in human induced IMR90 Pluripotent Stem Cells (UKN2) (AID 2284233);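 note: viability of neural crest cells differentiated from IMR90 iPSC measured by calcein-AM fluorescence imaging; cells exposed to compound for 24 h after a 24 h migration phase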
How it was run: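 iPSC-derived (IMR90) neural crest cells seeded around silicone stoppers on PLO/laminin/fibronectin; after 24 h migration in N2-S with EGF/FGF, chemical added for 24 h. Calcein-AM/Hoechst stained 30 min, high-content imaged; bidirectional fit versus DMSO.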

[15] = CCTE_Mundy_HCI_hNP1_Casp3_7: CCTE's Caspase-Glo 3/7 Assay in human neuroprogenitor cells for Apoptosis, Mundy Lab (AID 2284240)
How it was run: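 Neuroepithelial-lineage stem cells from WA09 embryonic cells were treated with chemicals after 40–44 h of culture. Twenty-four hours later, caspase-3/7 activation was detected luminescently after a 30 min room-temperature reagent step, with DMSO as baseline.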

[16] = CCTE_Mundy_HCI_hNP1_CellTiter: CCTE's Cell Titer-Glo 2 Assay in human neuroprogenitor cells for Viability, Mundy Lab (AID 2284241; active = hit-call score of the fitted dose curve at least 0.9, where 1 is the maximum)
How it was run: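 Measures ATP content in human neural progenitors derived from WA09 embryonic cells. Read-out at 26.5 hours after dosing, with DMSO serving as the negative control and baseline.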

[17] = CCTE_Mundy_HCI_Cortical_Synap_Neur_Matur_NeuronCount: CCTE's Synaptogenesis and Neurite Maturation Assay in rat cortical cells for Neuron Count, Mundy Lab (AID 2284242; active = hit-call score of the fitted dose curve at least 0.9, where 1 is the maximum;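 note: hits reduce neuron count versus DMSO baseline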)
How it was run: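 Rat primary cortical cells received AraC at DIV 5 to arrest glia, then were dosed with chemicals at DIV 7 through DIV 12. Fixed cells were stained for nuclei, MAP2 and synaptophysin, and neurons were counted by high-content imaging relative to DMSO.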

[18] = IUF_NPC2c_oligodendrocyte_migration_120hr: Leibniz Research Institute for Environmental Medicine (IUF) 120-hour Neural Progenitor Cell Migration Assay for Oligodendrocyte Migration (NPC2c) (AID 2284297)
How it was run: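 Read-out is the mean distance of O4-positive oligodendrocytes from the sphere core edge at 120 h, normalized to radial glia migration and fitted in the gain direction against DMSO. Spheres of primary human neural progenitors differentiated on laminin under continuous compound exposure.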

[19] = IUF_NPC2a_radial_glia_migration_120hr: Leibniz Research Institute for Environmental Medicine (IUF) 120-hour Neural Progenitor Cell Migration Assay for Radial Glia Migration (NPC2a) (AID 2284298)
How it was run: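 Readout: distance in um from sphere core edge to migration-area edge, derived from Hoechst nuclei density with a threshold-defined polynomial boundary. Spheres: hNPC, GW 16-19, 0.3 mm, on PDL/laminin; exposure 5 days; DMSO is baseline.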

[20] = IUF_NPC2a_radial_glia_migration_72hr: Leibniz Research Institute for Environmental Medicine (IUF) 72-hour Neural Progenitor Cell Migration Assay for Radial Glia Migration (NPC2a) (AID 2284299)
How it was run: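 Human fetal cortex (GW 16-19) neural progenitor spheres, 0.3 mm, plated on poly-D-lysine/laminin in N2 differentiation medium with compound from day 0. Radial glia migration distance (um, sphere core edge to migration edge) measured manually in four directions on 72 h brightfield images; well mean used.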

[21] = IUF_NPC2b_neuronal_migration_120hr: Leibniz Research Institute for Environmental Medicine (IUF) 120-hour Neural Progenitor Cell Migration Assay for Neuron Migration (NPC2b) (AID 2284300)
How it was run: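 Read-out is mean distance from sphere edge to each TUBB3-positive neuron at 120 h, expressed relative to radial glia migration distance and to DMSO baseline. Single 0.3 mm human NPC spheres differentiated on laminin under continuous compound exposure.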

[22] = IUF_NPC3_neuronal_differentiation_120hr: Leibniz Research Institute for Environmental Medicine (IUF) 120-hour Neuronal Differentiation Assay (NPC3) (AID 2284301)
How it was run: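 Primary human fetal neural progenitor spheres (GW 16-19, 0.3 mm) plated on poly-D-lysine/laminin in N2 medium, exposed from day 0 for 120 h with half-medium refresh at day 3. TUBB3+ cells as percent of Hoechst nuclei in migration area; DMSO baseline.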

[23] = IUF_NPC4_neurite_length_120hr: Leibniz Research Institute for Environmental Medicine (IUF) 120-hour Neuronal Morphology Assay for Neurite Length (NPC4) (AID 2284302)
How it was run: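 Human fetal cortex (GW 16-19) neural progenitor spheres, 0.3 mm, were plated on poly-D-lysine/laminin in N2 differentiation medium and exposed from day 0 for 120 h, half-feeding at day 3. Mean TUBB3+ neurite length (µm) came from skeletonized images, relative to DMSO.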

[24] = IUF_NPC5_oligodendrocyte_differentiation_120hr: Leibniz Research Institute for Environmental Medicine (IUF) 120-hour Oligodendrocyte Differentiation Assay (NPC5) (AID 2284304; active = hit-call score of the fitted dose curve at least 0.9, where 1 is the maximum;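 note: primary human fetal neural progenitor spheres plated to migrate and differentiate; share of O4-positive cells among Hoechst nuclei found by CNN image analysis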)
How it was run: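 Oligodendrocyte differentiation was scored after 120 h as the O4-positive share of Hoechst-stained nuclei across the neurosphere migration area, using a trained convolutional neural network on high-content fluorescence images. Human fetal neural progenitor spheres were dosed from day 0, normalised to DMSO.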

[25] = IUF_NPC4_neurite_area_120hr: Leibniz Research Institute for Environmental Medicine (IUF) 120-hour Neuronal Morphology Assay for Neurite Area (NPC4) (AID 2284305; active = hit-call score of the fitted dose curve at least 0.9, where 1 is the maximum)
How it was run: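 Human fetal cortex-derived neural progenitor spheres (0.3 mm, GW 16-19) plated on poly-D-lysine/laminin in N2 differentiation medium and exposed from day 0 for 120 h across 7 concentrations plus solvent control. Neurite area is mean pixel area per TUBB3-positive neuron via skeletonization, analysed relative to DMSO.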

[26] = IUF_NPC2-5_cytotoxicity_72hr: Cytotoxicity Assessment at 72 hours in the Leibniz Research Institute for Environmental Medicine (IUF) Neural Progenitor Cell Migration and Differentiation Assay for Cytotoxicity (NPC2-5) (AID 2284306; active = hit-call score of the fitted dose curve at least 0.9, where 1 is the maximum;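 note: LDH release into supernatant measured by resorufin fluorescence marking membrane damage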)
How it was run: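 Human fetal (GW 16-19) neural progenitor spheres, 0.3 mm, plated on poly-D-lysine/laminin in N2 differentiation medium and exposed from day 0 to 7 concentrations plus solvent control (DMSO ≤0.1%). LDH-dependent resazurin-to-resorufin fluorescence in supernatant at 72 h.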

[27] = IUF_NPC2-5_cytotoxicity_120hr: Cytotoxicity Assessment at 120 hours in the Leibniz Research Institute for Environmental Medicine (IUF) Neural Progenitor Cell Migration and Differentiation Assay (NPC2-5) (AID 2284307; active = hit-call score of the fitted dose curve at least 0.9, where 1 is the maximum)
How it was run: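 Sphere plating starts differentiation and exposure together at day 0. Compound solution is half-replaced on day 3. At 120 h, medium supernatant is taken for an LDH membrane-integrity read based on resazurin reduction to resorufin fluorescence.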

[28] = IUF_NPC2-5_cell_number_120hr: Cell Number Assessment at 120 hours in the Leibniz Research Institute for Environmental Medicine (IUF) Neural Progenitor Cell Migration and Differentiation Assay (NPC2-5) (AID 2284308);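 note: count of Hoechst-stained nuclei in migration zone around plated human neural progenitor spheres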
How it was run: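 hNPC spheres, one per well, PDL/laminin, N2 medium, 37C, 5% CO2. Dosing day 0 → half-medium change with fresh compound day 3 → fix 120 h. Readout: Hoechst+ nuclei count, migration area; 7 concentrations plus solvent control.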

[29] = IUF_NPC2-5_viability_120hr: Viability Assessment at 120 hours in the Leibniz Research Institute for Environmental Medicine (IUF) Neural Progenitor Cell Migration and Differentiation Assay (NPC2-5) (AID 2284312)
How it was run: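 Human fetal (GW 16-19) neural progenitor spheres of 0.3 mm were plated on poly-D-lysine/laminin in N2 differentiation medium and exposed from day 0 for 120 h, with half-medium refresh at day 3. Viability was read as alamar blue resazurin-to-resorufin fluorescence against DMSO.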

[30] = IUF_NPC1_cytotoxicity_72hr: Cytotoxicity Assessment at 72 hours in the Leibniz Research Institute for Environmental Medicine (IUF) Neural Progenitor Cell Proliferation Assay (NPC1) (AID 2284332; active = hit-call score of the fitted dose curve at least 0.9, where 1 is the maximum;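 note: rising LDH signal means more cytotoxicity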)
How it was run: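 Single human fetal cortex neural progenitor spheres (GW 16-19, 0.25-0.35 mm) in EGF/FGF proliferation medium were exposed to compound for 72 h at 37C without renewal. Medium LDH release was read as resorufin fluorescence and fitted as gain-of-signal.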

Brc1ccc(Oc2ccc(Br)cc2Br)c(Br)c1
outcome [1]: inactive | outcome [2]: inactive | AC50 [3]: 4.11 µM (active) | AC50 [4]: 23.6 µM (active) | AC50 [5]: 25.2 µM (active) | AC50 [6]: 8.25 µM (active) | AC50 [7]: 8.79 µM (active) | AC50 [8]: 8.93 µM (active) | AC50 [9]: 8.87 µM (active) | AC50 [10]: 4.6 µM (active) | AC50 [11]: 5.14 µM (active) | outcome [12]: inactive | AC50 [13]: 41.5 µM (active) | outcome [14]: inactive | outcome [15]: inactive | outcome [16]: inactive | AC50 [17]: 7.42 µM (active) | outcome [18]: inactive | outcome [19]: inactive | outcome [20]: inactive | outcome [21]: inactive | outcome [22]: inactive | outcome [23]: inactive | AC50 [24]: 10.4 µM (active) | outcome [25]: inactive | outcome [26]: inactive | outcome [27]: inactive | outcome [28]: inactive | outcome [29]: inactive | outcome [30]: inactive
